Data: PubChem BioAssay AID1159580 (chemical genetic matrix, 2015)
Several values for one entry are separate records, joined by “and”; a condition that tells them apart may be missing. Equal values may be shown once. About 2,000 (36%) of roughly 5,500 compounds were called active. Another 18% or so got no clear call; they are omitted. No stated cut-off is given here; in the data, active means normalized growth mostly below about 0.91 (no sharp cut-off); inconclusive means no clear call, values can overlap the other calls; inactive means mostly above about 0.92. The list shows a part of the results.

Assay: chemical genetic growth profiling, strain panel (AID 1159580);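 further: tested at 20 µM; growth read once vehicle control cultures reached saturation at 30 °C; 1 = growth at the plate median or of vehicle wells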
Settings: S. cerevisiae deletion strains, growth OD

Measured: normalized growth

C[C@]12CCC(=O)C=C1CCC1C2C(=O)C[C@@]2(C)C1CC[C@]2(O)C(=O)CO (stereo partly drawn)
inactive: locus YAL013W, strain DEP1, stronger effect = lower value 1 | locus YAL021C, strain ccr4, stronger effect = lower value 1.01 | locus YAL026C, strain drs2, stronger effect = lower value 1 | locus YAL030W, strain snc1, stronger effect = lower value 1 | locus YBL061C, strain skt5, stronger effect = lower value 1 | locus YBR009C, strain hhf1, stronger effect = lower value 0.992 | locus YBR021W, strain FUR4, stronger effect = lower value 1 | locus YBR023C, strain chs3, stronger effect = lower value 1.01 | locus YBR171W, strain sec66, stronger effect = lower value 1.01 | locus YBR229C, strain ROT2, stronger effect = lower value 1 | locus YBR231C, strain swc5, stronger effect = lower value 0.986 | locus YBR279W, strain paf1, stronger effect = lower value 1 | locus YCL011C, strain gbp2, stronger effect = lower value 1.01 | locus YCL016C, strain dcc1, stronger effect = lower value 1 | locus YCL029C, strain bik1, stronger effect = lower value 1.01 | locus YCL061C, strain MRC1, stronger effect = lower value 0.999 | locus YCL069W, strain vba3, stronger effect = lower value 1 | locus YCR088W, strain abp1, stronger effect = lower value 1.01 | locus YDL005C, strain med2, stronger effect = lower value 0.993 | locus YDL035C, strain GPR1, stronger effect = lower value 1.02 | locus YDL040C, strain nat1, stronger effect = lower value 1 | locus YDL074C, strain BRE1, stronger effect = lower value 1.05 | locus YDL101C, strain DUN1, stronger effect = lower value 1 | locus YDL134C, strain PPH21, stronger effect = lower value 0.986 | locus YDL185W, strain tfp1, stronger effect = lower value 1.01 | locus YDL192W, strain arf1, stronger effect = lower value 1.02 | locus YDR001C, strain nth1, stronger effect = lower value 1 | locus YDR069C, strain doa4, stronger effect = lower value 0.988 | locus YDR101C, strain arx1, stronger effect = lower value 1.04 | locus YDR137W, strain rgp1, stronger effect = lower value 1.01 | locus YDR159W, strain sac3, stronger effect = lower value 0.981 | locus YDR162C, strain NBP2, stronger effect = lower value 0.984 | locus YDR195W, strain ref2 0.973 | locus YDR297W, strain sur2, stronger effect = lower value 1 | locus YDR318W, strain mcm21, stronger effect = lower value 0.986 | locus YDR334W, strain swr1, stronger effect = lower value 1.01 | locus YDR335W, strain msn5, stronger effect = lower value 1.01 | locus YDR388W, stronger effect = lower value 1.01 | locus YDR392W, strain spt3, stronger effect = lower value 0.929 | locus YDR502C, strain sam2, stronger effect = lower value 1.01 | locus YEL003W, strain gim4, stronger effect = lower value 1.01 | locus YEL037C, strain rad23, stronger effect = lower value 1.01 | locus YEL061C, strain CIN8 (second series), stronger effect = lower value 1.01 | locus YEL061C, strain CIN8, stronger effect = lower value 0.998 | locus YER015W, strain faa2, stronger effect = lower value 1 | locus YER016W, strain bim1, stronger effect = lower value 1 | locus YER110C, stronger effect = lower value 1.01 | locus YER111C, strain swi4, stronger effect = lower value 1 | locus YER155C, strain BEM2 (second series), stronger effect = lower value 1 | locus YER155C, strain BEM2, stronger effect = lower value 1 | locus YER167W, strain BCK2, stronger effect = lower value 0.994 | locus YFR010W, strain ubp6, stronger effect = lower value 1 | locus YGL078C, strain dbp3, stronger effect = lower value 1.02 | locus YGL086W, strain mad1, stronger effect = lower value 1.02 | locus YGL167C, strain pmr1, stronger effect = lower value 1 | locus YGL173C, strain kem1, stronger effect = lower value 1.01 | locus YGL227W, strain vid30, stronger effect = lower value 1 | locus YGL240W, strain doc1, stronger effect = lower value 0.975 | locus YGL248W, strain PDE1, stronger effect = lower value 0.984 | locus YGL253W, strain hxk2, stronger effect = lower value 1.01 | locus YGR078C, strain PAC10, stronger effect = lower value 0.986 | locus YGR135W, strain pre9, stronger effect = lower value 0.968 | locus YGR229C, strain SMI1, stronger effect = lower value 0.989 | locus YGR252W, strain gcn5, stronger effect = lower value 0.976 | locus YHR013C, strain ard1, stronger effect = lower value 0.979 | locus YHR027C, strain rpn1, stronger effect = lower value 1.01 | locus YHR030C, strain SLT2, stronger effect = lower value 0.995 and 0.999 | locus YHR079C, strain IRE1 (second series), stronger effect = lower value 1.01 | locus YHR079C, strain IRE1, stronger effect = lower value 0.985 | locus YHR094C, strain hxt1, stronger effect = lower value 0.996 | locus YHR129C, strain ARP1, stronger effect = lower value 1 | locus YHR142W, strain chs7, stronger effect = lower value 1.02 | locus YHR200W, strain rpn10, stronger effect = lower value 0.999 | locus YIL066C, strain RNR3, stronger effect = lower value 0.987 | locus YIL073C, strain SPO22, stronger effect = lower value 1.04 | locus YIL125W, strain kgd1, stronger effect = lower value 1.01 | locus YIR030C, strain dcg1, stronger effect = lower value 0.997 | locus YJL092W, strain hpr5, stronger effect = lower value 1.01 | locus YJL095W, strain BCK1 (second series), stronger effect = lower value 1.01 | locus YJL095W, strain BCK1, stronger effect = lower value 0.975 and 0.986 | locus YJL115W, strain asf1, stronger effect = lower value 1.01 | locus YJL129C, strain trk1, stronger effect = lower value 1.01 | locus YJL134W, strain LCB3, stronger effect = lower value 1 | locus YJL154C, strain vps35, stronger effect = lower value 1.02 | locus YJL164C, strain tpk1, stronger effect = lower value 0.996 | locus YJL166W, strain qcr8, stronger effect = lower value 0.987 | locus YJL168C, strain set2, stronger effect = lower value 1.01 | locus YJL187C, strain SWE1 (second series), stronger effect = lower value 0.994
